# Compound activity (PubChem)
# An excerpt weighted towards active compounds, which were near 12% of everything screened.
# Sfp PPTase inh: Sfp phosphopantetheinyl transferase inhibition. Q9F4F7. Biochemical Sfp PPTase activity, qHTS. Potency, µM, for the others: largest response in the series, negative = inhibition, most hits filed as inhibitors. 310,000 compounds, 3.5% hits. AID 1490;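 note: the enzyme is Sfp with the accession as filed and its product quenches rhodamine fluorescence; 0% = enzyme reaction without inhibitor and -100% = no enzyme wells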
#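 Sfp 15 nM + cpd, 15 min RT; start w/ rhodamine-CoA 5 uM, BHQ-2-YbbR 12.5 uM (final); 50 mM Hepes pH 7.6, 10 mM MgCl2, 0.01% NP-40, 0.01% BSA; read 525/598 nm at 0 and 30 min.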
# G9a block: inhibitors of human histone lysine methyltransferase G9a | AID 504332 | G9a H3K9 monomethylation, AlphaScreen, 2 h | 350,000 compounds, 8.8% hits | Potency, µM (titrated, usually from 102 µM), without a hit: top-dose activity, negative = inhibition, most hits filed as inhibitors; note: % is set by controls: 0 for no effect and ±100 for the full control effect; nearly all actives have a fitted effect of over 75% in size
# Target sequence (Q96KQ7 913-1193 limits assumed): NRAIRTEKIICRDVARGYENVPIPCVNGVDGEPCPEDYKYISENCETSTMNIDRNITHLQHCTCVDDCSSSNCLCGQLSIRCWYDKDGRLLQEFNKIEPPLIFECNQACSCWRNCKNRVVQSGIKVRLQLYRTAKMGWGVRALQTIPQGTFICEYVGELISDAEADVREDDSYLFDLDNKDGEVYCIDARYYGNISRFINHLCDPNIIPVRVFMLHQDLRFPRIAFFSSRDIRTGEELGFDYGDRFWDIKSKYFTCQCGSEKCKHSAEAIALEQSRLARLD
#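 Enzyme 20 nM + cpd, 15 min RT; add b-H3K9 pep 500 nM / SAM 20 uM; 2 h RT; anti-H3K9me1 Ab 0.5 ug/mL + SA donor / anti-rabbit acceptor beads 20 ug/mL each, 10 min; AlphaScreen read.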
# L3MBTL1 block: blocks human L3MBTL1; Q9Y468; AlphaScreen L3MBTL1–H3K9me1 peptide binding; Potency, µM (top dose mostly 57.1 µM), for the others: at the highest dose activity, negative = inhibition, hits mostly inhibitors; 230,000 compounds, 0.66% hits; note: % is set by controls: 0 for no effect and ±100 for the full control effect; nearly all actives have a fitted effect of over 60% in size
#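 AlphaScreen assay: L3MBTL1 (50 nM final) was preincubated 30 min at room temperature with biotinylated H3(1-15)K9me1 peptide (75 nM final), then 30 min with library compounds; streptavidin donor and nickel chelate acceptor beads (10 ug/mL final) added, 30 min dark.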
# HP1b binding inh: HP1-beta chromodomain-methylated histone interaction inhibition. AID 540317. P83916. 390,000 compounds, 0.56% hits. AlphaScreen HP1-beta / biotin-H3K9me3 peptide binding. Potency, µM (titrated, usually from 114 µM), without a hit: top-dose activity change, negative = inhibition, usual class: inhibitors; note: nearly all actives have a fitted effect of over 70% in size
# Target sequence (P83916 whole entry, looked up): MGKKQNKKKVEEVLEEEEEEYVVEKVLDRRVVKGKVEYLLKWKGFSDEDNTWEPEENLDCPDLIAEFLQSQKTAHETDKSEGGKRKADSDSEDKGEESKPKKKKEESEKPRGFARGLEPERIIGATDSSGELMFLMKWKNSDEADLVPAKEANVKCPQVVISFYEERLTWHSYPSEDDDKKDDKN
#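 AlphaScreen: HP1-beta (50 nM) preformed 30 min with biotin-H3(1-18)K9me3 peptide (50 nM) in PBS pH 7.4, 0.01% Tween-20. Compound added for 30 min at RT, then streptavidin donor/nickel chelate acceptor beads (10 ug/mL) for 30 min.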
# BAZ2B inh: inhibitors of human BAZ2B bromodomain. Potency, µM (doses to about 114 µM), without a hit: at the top dose activity change, negative = inhibition, most hits filed as inhibitors. AlphaScreen BAZ2B-H3K14Ac peptide displacement. AID 504333. Q9UIF8. 360,000 compounds, 4.4% hits; note: % is set by controls: 0 for no effect and ±100 for the full control effect; nearly all actives have a fitted effect of over 60% in size
#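 Compounds, titrated to a top concentration of 110 uM, were incubated 30 min at room temperature with preformed BAZ2B/acetyl-K14 H3 peptide complex (50 nM each). Proximity signal was measured by AlphaScreen after 20 min with beads.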
# JMJD2A Tudor: blocks the human JMJD2A Tudor domain; O75164; AlphaScreen JMJD2A-Tudor / H3K4me3 peptide binding; 390,000 compounds, 4.4% hits; Potency, µM (highest dose often 114 µM), without a hit: at the top dose activity change, negative = inhibition, actives largely listed as inhibitors; AID 504339; note: % is set by controls: 0 for no effect and ±100 for the full control effect; nearly all actives have a fitted effect of over 50% in size
# Starred values were filed as active, the others as inactive; ? = inconclusive; / = no result given; [ ] = dose if it differs, or a comment. Calls come from the whole dose curve; as a rule, active = well fitted curve in the direction sought with a large enough effect; inconclusive = small, poorly fitted or top-dose-only effect, or another doubt; inactive = no such curve, though single readings can be large; an effect the other way counts as inactive or inconclusive. Potency is the fitted concentration of half-maximal effect.
SMILES,Sfp PPTase inh,G9a block,L3MBTL1 block,HP1b binding inh,BAZ2B inh,JMJD2A Tudor
COc1cccc([C@@H]2CC=C(C(=O)O)[C@H](c3ccccc3F)N2S(=O)(=O)c2ccc(C)cc2)c1,/,14%[2.33 µM],-28%,53%,79µM*,-6%
COc1ccc(-c2nc3ccccn3c2Nc2ccccc2C)cc1,/,/,/,?,/,56µM*
Cc1cc(C)c(C(=O)NCC(=O)c2ccccc2)c(C)c1,/,/,/,24%,/,1%
CCOC(=O)c1cc(CC)sc1NC(=O)c1cc([N+](=O)[O-])ccc1N1CCOCC1,0%,11µM*,-10%,-33%,-11%,-24%[57.1 µM]
NC(=O)/C(=C\c1ccco1)NC(=O)c1ccc(Br)o1,/,/,/,8%,/,0%
Cc1ccc(-c2csc(=S)n2CC(=O)OCC(=O)NCc2ccco2)cc1,22µM*,-16%[59 µM],/,-9%,-38%,-34%
C/C(=C\c1ccccc1)C(=O)N1CCN(Cc2ccc3c(c2)OCO3)CC1,4%,-49%,-9%,21%,-23%,0%
CCOc1ccc(-n2c(SCc3nc(-c4ccc(C)cc4)no3)nnc2-c2ccncc2)cc1,-14%,79µM*,/,14%,-5%,-36%
COc1ccc(S(=O)Cc2ccc(C(=O)NC3CC3)o2)cc1 (configuration not stated),2%,-8%,/,36%,2%,-10%
O=C(NCc1ccccc1)c1onc(CSc2ccccc2)c1C(=O)NCC1CC1,21%,36%[59 µM],/,92%,-5%,15%
Cc1ccc(NC(=S)N(CCN(C)C)Cc2cc3cc(C)cc(C)c3[nH]c2=O)cc1,15%,-2%[59 µM],-2%,6%,-9%,-34%
Nc1nonc1-c1nc2ccccc2n1CC(=O)N/N=C/c1ccc(-c2cccc(C(=O)O)c2)o1,1µM*,7.9µM*,?,50µM*,20µM*,40µM*
Cc1cc(C)c(NC(=O)CNC(=O)[C@@H]2CCCN2C(=O)c2cccs2)c(C)c1,/,2%[12.7 µM],-4%,26%,-3%,5%
O=C(COc1ccc(F)cc1)Nc1ccc2nc(SCc3ccccc3)sc2c1,/,2%[59 µM],/,10%,-12%,-13%
Cc1ccc(NC(=S)N(CCCN2CCCC2)Cc2cccn2Cc2ccc(Cl)cc2)cc1C,3%,-14%,/,-23%,-14%,50µM*
COc1ccc(-c2csc(N3CCN(c4cc5c(cc4Cl)nc(-c4ccncc4)n5CCOCCO)CC3)n2)cc1,45µM*,28µM*,-7%,21%,50µM*,-23%
CC(=NNC(=O)c1cccc(S(=O)(=O)N2CCCC2)c1)c1ccccc1,/,/,-5%,30%,/,2%
CCc1ccc(-c2nc(CN3CCC(C(=O)NCCN(CC)c4ccccc4)CC3)c(C)o2)cc1,-14%,?,?,?,?,50µM*
COc1ccc(C(=O)NC(C)CCn2cccn2)cc1OC1CCN(C(C)C)CC1 (configuration not stated),14%,8%,/,21%,0%,-7%
Cc1ccc(S(=O)(=O)/C(C#N)=C/c2c(N3CCN(C)CC3)nc3c(C)cccn3c2=O)cc1,-9%,45µM*,-6%,-12%,?,?
Cc1ccc(-n2c(CNc3cccc(Cl)c3)n[nH]c2=S)cc1,-15%,4.5µM*,20%,2%,-19%,-21%
CCc1ccc2oc(C(=O)Nc3cccc(Cl)c3C)cc(=O)c2c1,/,-7%[59 µM],/,27%,-4%,-12%
Cc1cc(C(=O)CN2CCC(C)CC2)c(C)n1-c1ccccc1F,2%,50µM*,-3%,-2%,-7%,-25%
CC(=O)N1CCCc2cc(S(=O)(=O)N3CCCCC3)ccc21,/,8%[59 µM],/,30%[57 µM],-1%,-2%
O=C1CSC(=S)N1N=Cc1c(O)ccc2ccccc12,/,/,/,?,/,50µM*
SMILES,Sfp PPTase inh,G9a block,L3MBTL1 block,HP1b binding inh,BAZ2B inh,JMJD2A Tudor
COc1ccc(CN2CCN(Cc3ccccc3F)CC2)cc1OC,?,8.9µM*,-5%,?,35µM*,5.6µM*
CC(=O)Nc1ccc(S(=O)(=O)NNC(=O)COc2ccc(C)cc2)cc1,1%,-4%[59 µM],?,14%,-25%,-11%
CC(C)c1ccc(/C=N/NC(=O)CCNC(=O)c2ccccc2)cc1,7%,23%,/,1%,-2%,-23%
c1ccc(COc2ccc(OCCCN3CCCCC3)cc2)cc1,-15%,13µM*,/,?,?,40µM*
Cc1ccc(-c2nc3sccn3c2Nc2ccccc2C)cc1,/,13µM*,/,?,7.1µM*,45µM*
CNCc1cn2cc(Cl)ccc2n1,-3%,-11%,-1%,18%,6%,-32%
CCC(NC(=O)NNC(N)=S)(C(F)(F)F)C(F)(F)F,45µM*,?,4%,14%,-13%,-19%
Cc1ccc(CNC(=O)c2ccccc2N(C)S(C)(=O)=O)cc1,?,40µM*,0%,-10%,-12%,6%
NS(=O)(=O)c1ccc(NC(=S)N2CCN(S(=O)(=O)c3ccc(F)cc3)CC2)cc1,-20%,-48%[59 µM],0%,/,-31%,/
CCN1CCN(C(=O)C2CCN(Cc3cc(Cl)ccc3O)CC2)CC1,-12%,10µM*,/,?,?,10µM*
CCOc1ccc(NC2c3ccccc3C(=O)N2Cc2ccco2)cc1 (configuration not stated),-24%,45µM*,-41%,?,50µM*,45µM*
CN1C(C(=O)Nc2cccc(O)c2)=CC(c2cccs2)=NS1(=O)=O,14%,6%,-7%,6%,?,-26%
O=C(CN1C(=O)NC(c2ccccc2)(c2ccccc2)C1=O)NCc1ccc(F)cc1,/,/,3%,31%,/,-12%
CN1CCN(C2Cc3cc(F)ccc3Sc3ccc(Cl)cc32)CC1 (configuration not stated),/,/,/,7%,/,?
O=C1N(Cc2cccc(C(F)(F)F)c2)c2ccccc2S(=O)(=O)N1c1cccc(Cl)c1,/,2%[59 µM],/,10%,0%,-7%
COc1ccc(C(=O)C(C)OC(=O)CCN2C(=O)C3CC=CCC3C2=O)cc1 (configuration not stated),/,7.9µM*,35%,24%,18%,-5%
